The whole screen tested about 48,000 compounds, of which about 13,000 (27%) showed an effect of 50% or more. This is one part of the list.

The subject of the assay is Wolbachia pipientis. Description: Anti-Wolbachia Cell-Based Screen. The assay is classed as functional. Also on record: scale not given: in the data most compounds retested in dose-response had high values. Conditions: 5 µM.
On to `O[C@H]1CC[C@@H](Cc2cc(-c3ccccc3)on2)O[C@@H]1CNCC1CC1`, for which the “Percent Effect” value is 0.08363%.
With `COc1ccccc1CN(CCCn1ccnc1)CC1CCOC1.O=C(O)CC(O)(CC(=O)O)C(=O)O` (stereo not drawn), the “Percent Effect” value came out at 173.3%.
For the compound `Cn1nnc2c1CCN(Cc1ccoc1)C2COCc1ccccc1.O=C(O)C(F)(F)F` (stereo not drawn), the “Percent Effect” value worked out at 14.93%.
For the compound `CN(C)C(=O)CN1CCN(Cc2coc(-c3cccc(F)c3)n2)CC1`, the “Percent Effect” value is on record as 102.1%.
Next, `CC(C(=O)N(C)Cc1ccco1)n1cncn1` (stereo not drawn): 14.16%; `Cn1cc(CN2CCCC(CCCc3ccccn3)(C(N)=O)C2)cn1` (stereo not drawn): 84.15%; `O=C(NC1CCc2nccn2C1)c1ccc(OCC2CC2)nc1` (stereo not drawn): -10.39%.
Next, `COCCN1CCC(CN(CC2CCCO2)C(=O)Cc2cccs2)CC1` (stereo not drawn): 153.6%.
Take `Cc1noc(C2CCN(C(=O)CN(C)c3ccc(Cl)cn3)CC2)n1`: the “Percent Effect” value is reported as -9.214%.
Next, `COc1cc(OC)c2c(=O)oc(CC(O)CC(C)=O)cc2c1` (stereo not drawn): 8.997%; `CCc1cnc(N2CCCOC(CN3CCCC3)C2)nc1` (stereo not drawn): -1.454%.
For `CCCn1nc2c(cc1=O)CN(Cc1nc(CCOC)no1)CC2`, the “Percent Effect” value is 3.931%.
Next, `Cn1cccc1CN1CCC2(CC1)CC(Oc1cccnc1)C2.O=C(O)C(F)(F)F.O=C(O)C(F)(F)F`: 9.854%.
Next, `Cc1ncc(C(=O)N2CCC(N3CCc4ccccc4C3)CC2)c(O)n1`: -7.9%; `CC1CCCCN1CCNC(=O)c1ccn(-c2ccc(F)cc2)n1` (stereo not drawn): 4.653%; `COc1ccccc1CNC(C)c1cnc2cc(C)nn2c1C` (stereo not drawn): -25.88%.
Then `CC(=O)N1CCCc2sc(C(=O)NC3CC3)nc21`, with 2.286%; and `Cc1oncc1C(=O)NCc1cc(=O)n2c(n1)CN(C)CCC2.O=C(O)C(F)(F)F`, with -6.613%; and `COc1ccc(-c2noc(C(CC(C)C)N3CCCCC3=O)n2)cn1` (stereo not drawn), with 9.971%.
`CCCc1nnc(N2CCN(c3ccccc3Cl)CC2)o1`: the “Percent Effect” value came out at 94.38%.
Next, `Cn1nc(C#N)c2c1CN(C(=O)c1cccnc1)CCC2.O=C(O)C(F)(F)F`: 29.43%.
Then `O=c1[nH]nc2c(S(=O)(=O)N3CCCCCC3)cccn12`, with 159%; and `O=C(c1ccn(-c2cccc(F)c2)n1)N1CCN(CCO)CC1`, with -27.1%; and `c1ccc(N2CCN(Cc3cnc(C4CCCCO4)nc3)CC2)nc1` (stereo not drawn), with 112.3%.
Then `COc1cc(CN2CC[C@@H](N3CCCCCC3)[C@H](O)C2)cc(Cl)c1OC`, with 100.3%; and `CC(c1nc(C2CC2)no1)N(C)Cc1ccc(Cl)cc1` (stereo not drawn), with -4.386%; and `CC(C)OCc1ccccc1CNC(=O)C(C)(C)C`, with 99.75%.
Turning to `Cc1cccnc1NC(=O)c1ccc(-n2cncn2)nn1`, the “Percent Effect” value is listed as -9.23%.

For the origin of these results see ChEMBL document CHEMBL3988442, “University of Dundee, Small-Polar-MMV Screening Library” (2021).
